Values joined by “and” are separate entries in the source; they are usually repeats but may differ in a detail not shown here. Equal values may be shown once. Inconclusive results are not listed. Entries that show only a call come without a potency. A structure can be active in one record and inactive in another. Active and inactive are the calls of the source. Unless noted, calls come from the whole dose curve; as a rule, active = well fitted curve in the direction sought with a large enough effect in the repeat runs; inconclusive = weak or mixed curves; inactive = no such curve, though single readings can be large; an effect the other way counts as inactive or inconclusive.
How the values were obtained:
[1] = qHTS assay to identify small molecule agonists of the hypoxia (HIF-1) signaling pathway (AID 1224846; active = well fitted activation curve with a large enough effect in the signal ratio in the repeat runs, not every such curve was filed as active; the % refers to the signal ratio)
Summary of the method: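 A low-serum medium (0.5% dialyzed FBS) holding 2,000 HRE-bla ME-180 cells per well is preincubated for 5 hrs, dosed with compounds by pintool, and kept a further 17 hrs at 37C, 5% CO2 before CCF4-AM FRET detection of beta-lactamase.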

[2] = qHTS assay to identify small molecule agonists of H2AX - cell viability counter screen (AID 1224847; calls by dose curve; note: nearly all actives have a fitted effect of over 30% in size; note: potency is the fitted concentration of half-maximal effect)
Summary of the method: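 CHO-K1 wt, 1000 cells/well, o/n 37C; cpds 15 conc, 3 h 37C, 0.76% DMSO; CellTiter-Glo, 30 min RT, luminescence.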

[3] = qHTS assay to identify small molecule agonists of the estrogen related receptor (ERR) signaling pathway from Tox21 library (AID 1224849; calls by dose curve; note: nearly all actives have a fitted effect of over 15% in size); conditions: ERR reporter cell line, ONE-Glo luciferase, 18 h
Summary of the method: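 Screening used an NTP-provided ERR luciferase cell line. Compounds in DMSO were added 6 h after seeding and left 18 h at 37 C before a 30 min ONE-Glo step and luminescence reading.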

[4] = qHTS RealTime-Glo MT Cell Viability Assay in HepG2 cells - 24 hour (AID 1224867); note: nearly all actives have a fitted effect of over 50% in size; note: potency is the fitted concentration of half-maximal effect
Summary of the method: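 Viability was tracked continuously by NanoLuc luminescence from prosubstrate reduced by living HepG2 cells, at successive time points over 40 h of compound exposure. Cells with reagent were preincubated 5 h at 37 °C before compound addition.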

[5] = qHTS RealTime-Glo MT Cell Viability Assay in HEK293 cells - 32 hour (AID 1224868); note: nearly all actives have a fitted effect of over 50% in size; note: potency is the fitted concentration of half-maximal effect
Summary of the method: (§1)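 Viability tracked continuously by luminescence as live cells reduce a prosubstrate for NanoLuc; HEK293 cells preincubated 5 h, compound-treated at 37 C, and read at 0, 8, 16, 24, 32 and 40 h.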

[6] = A CellTox Green Cytotoxicity Assay to monitor cytotoxicity in HEK293 cells - 0 hour (AID 1224869); note: nearly all actives have a fitted effect of over 50% in size
Summary of the method: (§2)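 Fluorescence intensity, read at 0, 8, 16, 24, 32 and 40 h of compound treatment, reflected dye binding to DNA of dead HEK293 cells; compounds (23 nL, DMSO) were added 5 h after plating cells with reagent.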

[7] = qHTS RealTime-Glo MT Cell Viability Assay in HepG2 cells - 40 hour (AID 1224870); note: nearly all actives have a fitted effect of over 50% in size; note: potency is the fitted concentration of half-maximal effect
Summary of the method: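 HepG2 cells (600/well) mixed with RealTime-Glo MT reagent, settled 5 h at 37 C/5% CO2 before compound addition. Nonlytic NanoLuc luminescence from viable-cell prosubstrate reduction read repeatedly during 40 h treatment at 37 C.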

[8] = A CellTox Green Cytotoxicity Assay to monitor cytotoxicity in HEK293 cells - 40 hour (AID 1224871); note: nearly all actives have a fitted effect of over 45% in size; note: potency is the fitted concentration of half-maximal effect
Summary of the method: as §2

[9] = qHTS RealTime-Glo MT Cell Viability Assay in HEK293 cells - 16 hour (AID 1224872); note: nearly all actives have a fitted effect of over 50% in size; note: potency is the fitted concentration of half-maximal effect
Summary of the method: as §1

[10] = qHTS assay to identify small molecule antagonists of the estrogen related receptor (ERR) signaling pathway from Tox21 library (AID 1224848); note: nearly all actives have a fitted effect of over 50% in size; note: potency is the fitted concentration of half-maximal effect
Summary of the method: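 Luminescent reporter read-out (ONE-Glo) from NTP's ERR cell line after 18 h treatment at 37 C with DMSO-dissolved Tox21 compounds; cells pre-plated 6 h beforehand at 2,000 per well.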

[11] = at 92.4 µM (top of the series) unless noted

CCCCCCCCCCOCC(O)CN (stereo not given)
outcome [1]: inactive
Potency [2]: 55.2 µM (active)
activity change, positive = activation [3, 11]: -64% [at 42.5 µM] (inactive)
Potency [4]: 15.1 µM (active)
Potency [5]: 23.9 µM (active)
Potency [6]: inactive
Potency [7]: 15.1 µM (active)
Potency [8]: 26.8 µM (active)
Potency [9]: 23.9 µM (active)

OCCCS
outcome [1]: inactive
Potency [2]: inactive
Potency [4]: inactive
Potency [5]: inactive
Potency [6]: inactive
Potency [7]: inactive
Potency [8]: inactive
Potency [9]: inactive

C/C=C/c1ccc(OC)c(OC)c1
outcome [1]: inactive
Potency [2]: inactive
Potency [4]: inactive
Potency [5]: inactive
Potency [6]: inactive
Potency [7]: inactive
Potency [8]: inactive
Potency [9]: inactive

O=C(O)CC(=O)O
outcome [1]: inactive
Potency [2]: inactive
Potency [4]: inactive
Potency [5]: inactive
Potency [6]: inactive
Potency [7]: inactive
Potency [8]: inactive
Potency [9]: inactive

CCCCCCCCCCCCCc1ccccc1
outcome [1]: inactive
Potency [2]: inactive
Potency [4]: inactive
Potency [5]: inactive
Potency [6]: inactive
Potency [7]: inactive
Potency [8]: inactive
Potency [9]: inactive

Cc1cc(C)c(C=O)c(C)c1
outcome [1]: inactive
Potency [2]: inactive
Potency [4]: inactive
Potency [5]: inactive
Potency [6]: inactive
Potency [7]: inactive
Potency [8]: inactive
Potency [9]: inactive

C=C(C)C(=O)OCCC[Si](Cl)(Cl)Cl
outcome [1]: inactive
Potency [2]: inactive
Potency [4]: inactive
Potency [5]: inactive
Potency [6]: inactive
Potency [7]: inactive
Potency [8]: inactive
Potency [9]: inactive

O=C(O)Cc1ccc(OCCNC[C@H](O)c2ccccc2)cc1
outcome [1]: inactive
Potency [2]: inactive
Potency [4]: inactive
Potency [5]: inactive
Potency [6]: inactive
Potency [7]: inactive
Potency [8]: inactive
Potency [9]: inactive

CCCCCCCC/C=C\CCCCCCCC(=O)OCCOC(=O)CCCCCCC/C=C\CCCCCCCC
outcome [1]: inactive
Potency [2]: inactive
Potency [4]: inactive
Potency [5]: inactive
Potency [6]: inactive
Potency [7]: inactive
Potency [8]: inactive

CCC(=O)OCCc1ccccc1
outcome [1]: inactive
Potency [2]: inactive
Potency [4]: inactive
Potency [5]: inactive
Potency [6]: inactive
Potency [7]: inactive
Potency [8]: inactive
Potency [9]: inactive

CCCCCCC(C)OC(=O)COc1nc(F)c(Cl)c(N)c1Cl (stereo not given)
outcome [1]: inactive
Potency [2]: 113 µM (active)
activity change, positive = activation [3, 11]: -16.7% (inactive)
Potency [5]: inactive
Potency [6]: inactive
Potency [7]: inactive
Potency [8]: inactive
Potency [9]: inactive

CC1CNCC(C)O1 (stereo not given)
outcome [1]: inactive
Potency [2]: inactive
Potency [4]: inactive
Potency [5]: inactive
Potency [6]: inactive
Potency [7]: inactive
Potency [8]: inactive
Potency [9]: inactive

O[C@@H](c1cc(C(F)(F)F)nc2c(C(F)(F)F)cccc12)[C@H]1CCCCN1
outcome [1]: inactive
activity change, positive = activation [3, 11]: -63.8% [at 42.5 µM] (inactive)
Potency [4]: 16.9 µM (active)
Potency [5]: 8.49 µM (active)
Potency [6]: inactive
Potency [7]: 13.4 µM (active)
Potency [8]: 23.9 µM (active)
Potency [9]: 7.56 µM (active)

CC(C)OC(=O)c1cc(C(=O)OC(C)C)cc([N+](=O)[O-])c1
outcome [1]: inactive
Potency [10]: inactive
activity change, positive = activation [3, 11]: -0.42% (inactive)
Potency [4]: inactive
Potency [6]: inactive
Potency [7]: inactive

CC1=C(/C=C/C(C)=C/C=C/C(C)=C/C(=O)Nc2ccc(O)cc2)C(C)(C)CCC1
Potency [2]: 103 µM (active)
Potency [10]: 14 µM (active) and 11.9 µM (active)
activity change, positive = activation ([3]; at 42.5 µM (top of the series)): -57.7% (inactive)
activity change, positive = activation ([3]; at 92.4 µM (top of the series)): -54.4% (inactive)
Potency [4]: inactive and 26.8 µM (active)
Potency [5]: 1 µM (active) and 425 nM (active)
Potency [6]: inactive
Potency [7]: inactive
Potency [8]: inactive
Potency [9]: 796 nM (active) and 477 nM (active)

NC(=O)C(=O)N/N=C/c1ccc([N+](=O)[O-])o1
outcome [1]: inactive
Potency [4]: inactive
Potency [5]: inactive
Potency [6]: inactive
Potency [7]: inactive
Potency [8]: inactive
Potency [9]: inactive

C=C(c1ccc(C(=O)O)cc1)c1cc2c(cc1C)C(C)(C)CCC2(C)C
Potency [2]: 101 µM (active) and inactive
Potency [10]: 21.7 µM (active) and 23.7 µM (active)
activity change, positive = activation ([3]; at 42.5 µM (top of the series)): -34.6% (inactive)
activity change, positive = activation ([3]; at 92.4 µM (top of the series)): -63.5% (inactive)
Potency [4]: inactive
Potency [5]: inactive
Potency [6]: inactive
Potency [7]: inactive
Potency [8]: 30.9 µM (active) and inactive
Potency [9]: inactive

O=C[C@H](O)[C@H](O)[C@H](O)CO
outcome [1]: inactive
Potency [2]: inactive
Potency [5]: inactive
Potency [6]: inactive
Potency [7]: inactive
Potency [8]: inactive
Potency [9]: inactive

O=C(c1ccccc1)c1cc(Cl)ccc1O
outcome [1]: inactive
Potency [10]: inactive
activity change, positive = activation [3, 11]: -10.3% (inactive)
Potency [6]: inactive
Potency [7]: inactive

c1ccc(Nc2cccc3ccccc23)cc1
Potency [2]: 115 µM (active) and 113 µM (active)
Potency [10]: inactive
activity change, positive = activation [3, 11]: -11.6% (active)
Potency [4]: inactive
Potency [5]: inactive
Potency [6]: inactive
Potency [7]: inactive
Potency [8]: inactive
Potency [9]: inactive

CC(C)(C)c1cc(CCC(=O)NCCCCCCNC(=O)CCc2cc(C(C)(C)C)c(O)c(C(C)(C)C)c2)cc(C(C)(C)C)c1O
outcome [1]: inactive
Potency [2]: inactive
Potency [6]: inactive
Potency [7]: inactive
Potency [8]: inactive

C[C@H]1O[C@@H](O[C@H]2[C@@H](O)C[C@H](O[C@H]3[C@@H](O)C[C@H](O[C@H]4CC[C@@]5(C)[C@H](CC[C@@H]6[C@@H]5C[C@@H](O)[C@]5(C)[C@@H](C7=CC(=O)OC7)CC[C@]65O)C4)O[C@@H]3C)O[C@@H]2C)C[C@H](O)[C@@H]1O
Potency [2]: inactive
Potency [10]: inactive
activity change, positive = activation ([3]; at 42.5 µM (top of the series)): -72.5% (active)
activity change, positive = activation ([3]; at 92.4 µM (top of the series)): -71.3% (inactive)
Potency [4]: inactive
Potency [5]: 61.7 nM (active) and 54.3 nM (active)
Potency [6]: inactive
Potency [7]: inactive
Potency [8]: inactive

O=C1NC2CCCCN2C12CCN(CCCN1c3ccccc3CCc3ccc(Cl)cc31)CC2 (stereo not given)
outcome [1]: inactive
Potency [10]: 23.7 µM (active)
activity change, positive = activation [3, 11]: -64.1% [at 42.5 µM] (inactive)
Potency [4]: 23.9 µM (active)
Potency [5]: 9.52 µM (active)
Potency [6]: inactive
Potency [7]: 23.9 µM (active)
Potency [8]: 21.3 µM (active)
Potency [9]: 8.49 µM (active)

CCN(CC)CCSC(=O)C(c1ccccc1)c1ccccc1
outcome [1]: inactive
Potency [4]: inactive
Potency [5]: inactive
Potency [6]: inactive
Potency [7]: inactive
Potency [9]: inactive

C[C@@H]1CC[C@H]2C(C)(C)[C@H]3C[C@@]12CC[C@@]3(C)O
outcome [1]: inactive
Potency [10]: inactive
activity change, positive = activation [3, 11]: -6.53% (inactive)
Potency [4]: inactive
Potency [5]: inactive
Potency [6]: inactive
Potency [7]: inactive
Potency [8]: 38.8 µM (active)

Source: PubChem BioAssay (Tox21)
